# Bioassay records as filed in PubChem.
# Most compounds without a hit are left out; they make up all but 3.5% or so of the library.
# GDH-TPI counter-1: GDH-TPI coupling enzyme inhibitors, primary screen, artefact control for M. tuberculosis FBA inhibitor project, biochemical, absorbance, full deck; GDH-TPI coupled enzyme counterscreen, NADH absorbance; inhibition, % at 4.8 µM; hit rate 1.2% among 360,000; AID 588335, 2011; in the data active = inhibition above about 30%
# Mtb hypoxia inh: PubChem AID 1159583. M. tuberculosis hypoxia-regulated fluorescent reporter, fluorescence. fluorescence inhibition, % (concentration not given with the values). hit rate 0.1% among 300,000; in the data active = fluorescence inhibition mostly above about 23%, no sharp cut-off; inactive = mostly below about 17%
# Rv3671c protease: Rv3671c serine protease inhibitors, primary screen, biochemical, fluorescence polarization, M. tuberculosis H37Rv. P9WHR9. inhibition, % at 5.96 µM. hit rate 0.048% among 320,000. AID 2606, 2010; in the data active = inhibition above about 38%;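 also: extracellular domain of Rv3671c used as enzyme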
# FadD28 binding: inhibitors of FadD28 bisubstrate probe binding, primary screen, biochemical, fluorescence polarization, single point; Mycobacterium tuberculosis FadD28 fatty-acid-AMP ligase; inhibition, % at 12.5 µM; hit rate 0.22% among 360,000; AID 588549, 2011; in the data active = inhibition above about 8.5%, passing the limit was not always enough
# FBA Mtb inh: Mtb FBA enzyme inhibitors, primary screen, biochemical, fluorescence, strain H37Rv | hit rate 2.3% among 360,000 | Fructose-bisphosphate aldolase (Mycobacterium tuberculosis (strain ATCC 25618 / H37Rv)), … | inhibition, % at 1 µM | AID 588726, 2011 | purified M. tuberculosis FBA, fluorescence read-out
# UGM FP inh: M. tuberculosis UGM enzyme inhibitors, primary screen, biochemical, fluorescence polarization, single point | purified UGM, fluorescence polarization probe displacement | inhibition, % at 10 µM | hit rate 0.06% among 320,000; in the data active = inhibition above about 10%, passing the limit was not always enough
# Target sequence (P9WIQ1 whole entry, looked up): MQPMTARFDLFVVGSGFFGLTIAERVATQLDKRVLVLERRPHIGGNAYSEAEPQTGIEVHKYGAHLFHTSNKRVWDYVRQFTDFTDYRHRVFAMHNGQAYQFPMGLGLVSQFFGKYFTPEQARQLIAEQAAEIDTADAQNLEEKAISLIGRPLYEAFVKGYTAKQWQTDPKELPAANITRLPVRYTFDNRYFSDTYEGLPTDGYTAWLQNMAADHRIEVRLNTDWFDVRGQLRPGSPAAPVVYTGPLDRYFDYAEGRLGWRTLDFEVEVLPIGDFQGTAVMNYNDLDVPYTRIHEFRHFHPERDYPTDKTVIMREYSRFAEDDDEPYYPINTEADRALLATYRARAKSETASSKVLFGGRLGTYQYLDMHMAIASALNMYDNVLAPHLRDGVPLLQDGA
# Mtb FBA inh conf: M. tuberculosis aldolase blockers, biochemical, fluorescence, strain H37Rv, confirmation | hit rate 78% among 5,600 | shares compounds with FBA Mtb inh | AID 651616, 2012 | purified M. tuberculosis FBA, fluorescence read-out | inhibition, % at 1 µM
# GDH-TPI counter-2: GDH-TPI coupling enzyme inhibitors, artefact control for M. tuberculosis FBA inhibitor project, biochemical, fluorescence, high throughput; shares compounds with FBA Mtb inh; GDH-TPI coupled enzyme counterscreen; inhibition, % at 1 µM; hit rate 81% among 5,600; AID 652141, 2013; in the data active = inhibition above about 10%
# A number is an active result; n = inactive; x = no result shown; + = active, no number. Rule as the data show it, unless noted: active = inhibition above about 27%; inactive = the rest.
SMILES,GDH-TPI counter-1,Mtb hypoxia inh,Rv3671c protease,FadD28 binding,FBA Mtb inh,UGM FP inh,Mtb FBA inh conf,GDH-TPI counter-2
CN1C(=O)c2ccc(NC(=O)c3ccc(Cl)cc3Cl)cc2C1=O,n,n,n,n,37.5,n,95.1,70.0
CCN(CC(=O)NCc1ccc(F)cc1)C(=O)/C=C/c1cc(OC)ccc1OC,n,n,x,n,45,x,+,194
CCn1c2ccccc2c2cc(CN3CCN(C(=O)c4ccco4)CC3)ccc21,n,x,n,n,n,n,x,x
O=C(O)c1cccc([N+](=O)[O-])c1C(=O)Nc1cccc2ccccc12,n,n,n,n,48,n,116,99
O=C(O)c1ccc(C(=O)Nc2cccc3ccccc23)c(C(=O)O)c1,n,n,x,n,54,n,155,111
CCOC(=O)N1CCC(NC(=O)c2ccc3c(c2)N(Cc2ccc(F)cc2)CCS3)CC1,n,x,n,n,71.2,n,181.8,150.6
CC1(C)NC(=O)C2CCCN21 (centres undefined),x,n,x,x,x,x,x,x
CC(C)CCNc1c(-c2cccs2)nc2ccccn12,n,n,n,n,46,n,38,21
Cc1cc(-c2ccccc2)nc(NN=Cc2ccccc2F)n1,x,n,x,x,x,x,x,x
C=CCc1ccc(O)c(-c2cc(CC=C)ccc2O)c1,n,x,n,n,34,n,86,63
CSC(=NS(=O)(=O)c1cccs1)Nc1ccc(N2CCOCC2)cc1,x,n,x,x,x,x,x,x
Cc1ccc2[nH]c(=O)c3cc(C(=O)N(CCCOC(C)C)Cc4ccco4)sc3c2c1,n,n,n,n,28,n,n,11
O=C(CCl)Nc1cccc(Oc2ccccc2)c1,n,n,n,n,n,n,x,x
COc1ccc2nc(C(c3ccc(C)cc3)n3c(-c4ccccc4Br)nc4ccccc43)[nH]c2c1 (centres undefined),x,x,x,n,52.4,x,+,+
Cc1ccc(C=NNC(=O)Cn2nc(C)c([N+](=O)[O-])c2C)o1,x,n,x,x,x,x,x,x
O=C(NN=Cc1cccs1)c1cccnc1,x,n,x,x,x,x,x,x
CN(C)C(=O)c1ccc(N=Nc2c(O)c3ccccc3[nH]c2=O)cc1,n,n,x,n,n,x,x,x
CC(=O)N(C)C1(c2nnnn2CCOC(=O)Nc2ccc(Cl)cc2)CCCCC1,n,n,n,n,52.2,n,n,n
CCCc1cc(=O)oc2c(C)c(OCC(=O)N3CCC(C(N)=O)CC3)ccc12,n,x,n,n,n,n,x,x
O=C(NCCCN1CCOCC1)c1ccc2c(c1)N(Cc1ccc(F)cc1)CCS2,n,n,n,n,94,n,178,134
Cc1cccc(C2C3C(=O)N(Cc4ccccc4)C(=O)C3[C@]3(C)C(=O)N(c4cccc(F)c4)C(=O)N23)c1 (some centres undefined),x,n,x,x,x,x,x,x
COCCNC(=O)Cc1c(C)c2c(cc(C)c3c(C)coc32)oc1=O,n,n,n,n,37.9,n,159.2,124.6
CC(=O)n1cc(C2C=C(C(=O)NCc3ccccc3)OC(OCCCCO)C2)c2ccccc21 (centres undefined),x,n,x,x,x,x,x,x
CC1CN(C(C)CO)C(=O)c2cc(NC(=O)C3CCCCC3)ccc2OC1CN(C)S(=O)(=O)c1ccccc1 (centres undefined),x,n,x,x,x,x,x,x
CCOc1cc(C=NNC(=O)C2CCCC2)ccc1O,x,n,x,x,x,x,x,x
Clc1ccc(-c2cn3cc(Cl)ccc3n2)cc1,n,n,n,n,n,n,x,x
C/C(C=NNC(=O)CN1CCN(Cc2ccc(Cl)cc2)CC1)=C\c1ccco1,x,n,x,x,x,x,x,x
